Screening results from PubChem BioAssay.
The full list was thinned out, with hits kept by preference.
Pf Dd2 inh: blocks in vitro growth of P. falciparum Dd2; P. falciparum Dd2 growth, SYBR Green, 72 h; Potency, µM (highest dose often 28.9 µM), for inactives: at the highest dose activity, negative = inhibition, hits mostly inhibitors; actives 4.3% (n = 120,000); AID 1347417; active = well fitted inhibition curve with a large enough effect;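 note: plate controls were DMSO vehicle for no effect and reference drug for full effect; nearly all actives have a fitted effect of over 65% in size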
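Infected erythrocytes (Dd2, 0.3% parasitemia, 2.5% hematocrit final) are added to compound in RPMI-1640/Albumax II medium, grown 72 h at 37C in low oxygen, then lysed with saponin/Triton-X containing SYBR Green and read by fluorescence.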
* = called active by the depositor; i = inactive; [ ] = remark or other dose. Potency is the fitted concentration of half-maximal effect.

SMILES	Pf Dd2 inh
CC1=C(C(=O)Nc2ccc(C)cc2C)C(c2ccc([N+](=O)[O-])cc2)n2ncc(C(=O)Nc3ccc(F)cc3)c2N1 (stereo not given)	1µM*
O=C(c1cccc(Cl)c1)N1CCN(c2cc(-c3ccc(Cl)cc3)[nH]n2)CC1	-5.3%
COc1ccc(CC(=O)N2[C@H]3CC[C@@H]2c2cnc(-c4ccccc4)nc2C3)cc1OC	-18.9%
CCOCC(=O)N1CCn2nc(Cc3ccccc3)cc2C1	3.9%
COc1ccc(C(=O)N2CCCCCCN(C)C(=O)[C@@H]3CCC[C@@H]32)cc1	-2.1%
COCCOC1CN(C2CCN(S(=O)(=O)c3ccccc3)CC2)C12CCCCC2 (stereo not given)	i
O=C(c1ccccc1)N1CCC2(CC1)N=C(c1cccc(Br)c1)NO2	i
CC1=C[C@@H](CN2CCC[C@H]2CO)[C@H](C(C)C)C[C@H]1Cc1nnc(-c2ccc(N(C)C)cc2)o1	1.41µM*
Cc1ccc2ncc(S(=O)(=O)c3ccccc3)c(N3CCCCC3C)c2c1 (stereo not given)	10µM*
Cc1cnc(C(=O)N2CCC(c3nnc(CN4CCCC4)n3C3CC3)CC2)cn1	-1.9%
O=C(CSc1nc2c([nH]c3ccccc32)c(=O)n1-c1ccc(Cl)cc1)NC1CCCCC1	12.6µM*
O=C1c2[nH]nc(-c3ccccc3O)c2C(c2ccccc2F)N1Cc1ccncc1 (stereo not given)	19.4%
CCOC(=O)c1ccc(NC(=O)c2cn(-c3ccccc3)nc2-c2ccc(C)cc2)cc1	4.4%
c1cn(CCN2CCCC2)c(-c2cc3n(n2)CCNC3)n1	-1.5%
COc1ccc(-c2c3c(nc4sc(C(=O)Nc5ccc(F)cc5)c(N)c24)CC(C)(C)CC3=O)cc1	0.562µM*
CCOC(=O)c1ccc(NC(=O)CC2C(=O)N(c3ccc(C)cc3)C(=O)N2C2CCCCC2)cc1 (stereo not given)	15.1%
CNC(=O)CCn1ncc2cc(OC3CCc4cccc(-c5ccnc(C)c5)c43)ccc21 (stereo not given)	-0.1%[44.1 µM]
CN1CC[C@H]2CN(C(=O)c3cn(-c4ccccc4)nn3)C[C@@]2(C(=O)O)C1	2.9%
c1coc(-c2ccnc3nc(C4CCC4)nn23)c1	-7.1%
Cc1noc([C@@H]2CN(C(=O)c3cn[nH]c3)C[C@H]2C(N)=O)n1	i
Cc1noc(C)c1[S+](=O)([O-])N1CCC2(CC1)CC(=O)Nc1ccccc1O2	-23.2%
COc1ccc(-n2nc(C(=O)N3CCCCC3C)c3c4ccccc4n(C)c3c2=O)cc1Cl (stereo not given)	22.6%
CCCOc1ccc(/C=C/C(=O)Nc2sc3c(c2C(=O)OCC)CCC(C)C3)cc1OC (stereo not given)	43.0%
COc1ccc2c(CNCc3cccs3)c(C(=O)O)n(Cc3ccc(C)cc3)c2c1	-5.6%
CC(=O)N1CCCN(Cc2nc(-c3cccc(C(F)(F)F)c3)oc2C)CC1	-18.2%
SMILES	Pf Dd2 inh
CC1CCCN(C(=O)CN2C(=O)NC3(CCCCC3)C2=O)C1 (stereo not given)	4.2%
CC1(C(=O)NCC2CC2)CCc2cnc(NCc3ccccc3)nc21 (stereo not given)	-11.9%[44.1 µM]
Cc1ccc(-n2nc3c(N4CCC(C(=O)NCCc5ccccc5C)CC4)nnc(C)c3c2C)cc1	8.91µM*
O=C1NCCCCCCN(C(=O)C2CC2)[C@H]2C[C@H](C(=O)N3CCc4ccccc4C3)C[C@@H]12	i
O=C(Nc1cccc(F)c1)N1CCC(O)(c2csc(CN3CCc4ccccc4C3)n2)CC1	-2.6%
NS(=O)(=O)c1ccc(NC(=O)CN2C(=O)COc3ccc(Cl)cc32)cc1	0.708µM*
CN(C)c1ccc(NC(=O)Cn2c(SCc3ccc(F)cc3)nc3ccncc32)cc1	i
O=C1OCCN1C1CCN([S+](=O)([O-])c2cccc(C(F)(F)F)c2)CC1	-16.7%
CCOC(=O)c1cnc2ccc(Br)cc2c1NCCN1CCOCC1	i
O=C(COc1ccc(F)cc1)N1CCCC(n2cc(-c3nc(C4CC4)no3)nn2)C1 (stereo not given)	-12.2%
Cc1c(Cl)c(C(=O)N2CCn3nc(Cc4ccccc4)cc3C2)nn1C	-13.1%
CCOC(=O)c1ccc(N2C(=O)c3n[nH]c(C)c3C2c2ccc(C(C)(C)C)cc2)cc1 (stereo not given)	22.6%
O=C(c1ccccc1)N1CCC2(CC1)CC(N(Cc1ccccc1)C1CC1)CCO2 (stereo not given)	i
COCCNC(=O)[C@@H]1C[C@H](Oc2ccccc2)CN1C(=O)c1sc(C)nc1C	17.1%
O=C(c1ccccc1OCC1CCCN(Cc2nccs2)C1)N1CCCC1 (stereo not given)	-1.6%
Cc1ccccc1[C@H]1C[C@@H](O)[C@@H](O)[C@@H]1NS(=O)(=O)c1cccc(C#N)c1	-24.1%[44.1 µM]
Cc1ccc(Cn2ccn(Cc3cccc(C(F)(F)F)c3)c(=O)c2=O)cc1	i
CCc1c(C)sc2c1CCN(Cc1ccc(F)cc1)C2c1ccccc1 (stereo not given)	3.16µM*
CCCc1cc(=O)oc2c3c(ccc12)OCN(Cc1ccc(OC)cc1)C3	10µM*
